Data published in PubChem BioAssay (NCI).
About 83,000 compounds went through this panel and 20% of them were active in at least one assay; those are over-represented in the sample as a whole.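 Negative percent growth values reflect cell death: -40 means 40% of the cells present at the start died, and -100 means all died.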 A number with no mark means an inactive call. Active and inactive are the calls of the source. Rule for the calls: active = growth percent below 10; inactive = the rest.

What was measured:
Test in all cases: NCI-60 one-dose screen, 48 h (100 = growth as untreated, 0 = no growth, -100 = all killed)
Settings in all cases: 10 µM unless noted
DU-145 prostate = tested on: DU-145 prostate
K-562 leukemia = tested on: K-562 leukemia
MALME-3M melanoma = tested on: MALME-3M melanoma
MDA-MB-231 breast = tested on: MDA-MB-231 breast
RXF 393 renal = tested on: RXF 393 renal
SF-268 CNS = tested on: SF-268 CNS
SF-295 CNS = tested on: SF-295 CNS
SF-539 CNS = tested on: SF-539 CNS
UACC-257 melanoma = tested on: UACC-257 melanoma
M14 melanoma = tested on: M14 melanoma
HCT-15 colon = tested on: HCT-15 colon
HT29 colon = tested on: HT29 colon
SNB-75 CNS = tested on: SNB-75 CNS
SNB-19 CNS = tested on: SNB-19 CNS
U251 CNS = tested on: U251 CNS
PC-3 prostate = tested on: PC-3 prostate
SK-MEL-5 melanoma = tested on: SK-MEL-5 melanoma
UACC-62 melanoma = tested on: UACC-62 melanoma
LOX IMVI melanoma = tested on: LOX IMVI melanoma
SK-MEL-28 melanoma = tested on: SK-MEL-28 melanoma

SMILES | growth (DU-145 prostate) | growth (K-562 leukemia) | growth (MALME-3M melanoma) | growth (MDA-MB-231 breast) | growth (RXF 393 renal) | growth (SF-268 CNS) | growth (SF-295 CNS) | growth (SF-539 CNS) | growth (UACC-257 melanoma) | growth (M14 melanoma) | growth (HCT-15 colon) | growth (HT29 colon) | growth (SNB-75 CNS) | growth (SNB-19 CNS) [%] | growth (U251 CNS) | growth (PC-3 prostate) | growth (SK-MEL-5 melanoma) | growth (UACC-62 melanoma) | growth (LOX IMVI melanoma) | growth (SK-MEL-28 melanoma)
Cc1ccc2[nH]c(=O)c3c(c2c1)OC(N)=C(C#N)C31c2cc(Br)ccc2-c2ccc(Br)cc21 | 29.1% | 60.7% | 54.9% | 39.1% | 65.8% | 78% | 70.1% | 85.5% | 76.8% | 55.1% | 45.4% | 39.7% | 70% | 62.5 | 72.6% | 48.3% | 56% | 49.5% | 63% | 66.8%
O=C(c1ccc(Nc2nccc(NCCCCNc3ccnc4cc(Cl)ccc34)n2)cc1)N1CCCCC1 | 51.6% | -25.3% (active) | -78.6% (active) | -9.32% (active) | 46.9% | 34.2% | 1.19% (active) | -73.7% (active) | -50.8% (active) | -69% (active) | 11.2% | -11.3% (active) | -23.5% (active) | 24.7 | -31.6% (active) | 28.7% | -92.3% (active) | -23% (active) | -83.2% (active) | -52.5% (active)
COc1cccc(-c2nn(-c3ccccc3)cc2-c2ccnc(NCCCNC(=O)c3ccc(F)cc3)c2)c1 | 65.5% | 16.9% | 48.2% | 51.3% | 56.3% | 53.7% | 36.5% | 68.3% | 42.3% | 20.3% | 24.9% | 11.7% | 46.2% | 67.2 | 36.4% | 27.1% | 6.09% (active) | 40.1% | 55.7% | 58.7%
COc1ccc(C2CC(c3cccc(OC)c3)=NN2C(=O)c2cc(OC)c(OC)c(OC)c2)cc1 (stereo not given) | -24.7% (active) | 5.93% (active) | 37.7% | 33.6% | 23.4% | 41.4% | 7.64% (active) | -16% (active) | 65% | 16.5% | 30.9% | 14% | 22.3% | 28.5 | 35.5% | 25.7% | -3.53% (active) | 37.9% | 35.5% | 56.2%
COCCN(C(=O)c1ccc(F)cc1F)c1c(N)n(Cc2ccccc2)c(=O)[nH]c1=O | 120% | 96.6% | 120% | 106% | 101% | 111% | 108% | 108% | 106% | 112% | 98.8% | 104% | 105% | 106 | 100% | 97.4% | 108% | 94.3% | 99.3% | 114%
COc1ccc(-c2cc(-c3cc(OC)ccc3OC)nc(SCC(=O)c3ccccc3)c2C#N)cc1 | 106% | 105% | 88.9% | 94.4% | 97.2% | 99% | 104% | 94.8% | 101% | 98.1% | 109% | 95% | 68% | 107 | 90.4% | 88.3% | 98.8% | 78.4% | 92.1% | 103%
CCN1C(=O)N(CC)C2C1NN=c1s/c(=C\c3cccs3)c(=O)n12 (stereo not given) | 10.4% | 14.5% | 49.1% | 7.14% (active) | 11.5% | 59.3% | 19.3% | -3.34% (active) | 74.4% | 8.36% (active) | 16.5% | 60.2% | 16.6% | 37 | 19.8% | 21.9% | -4.97% (active) | 38% | 23.1% | 58.3%
COc1ccc(/C=C/c2c(C(=O)/C=C/c3ccc(F)cc3)c(C)nc3ccccc23)cc1 | 35.8% | 10.3% | 83.6% | 54.8% | 55.5% | 69.3% | 62.4% | 81.5% | 66.6% | 65% | 10.8% | 23.6% | 52.1% | 60.9 | 49.6% | 41.7% | 63.4% | 46.8% | 19.7% | 55.3%
O=C(N=c1oc2ccccc2cc1-c1cc2ccccc2[nH]1)c1ccc(Cl)cc1 | 51.3% | 26.5% | 94.1% | 51.2% | 59.9% | 35.5% | 60.3% | 52.8% | 98.7% | 79.7% | 25.7% | 65.7% | 53.6% | 32.6 | 28.9% | 27.2% | 96.1% | 63.1% | 60.5% | 95.3%
COc1ccc(Nc2nnc(SCc3ccccc3F)s2)cc1 | 111% | 92.4% | 119% | 98.4% | 101% | 103% | 97.7% | 104% | 106% | 108% | 103% | 116% | 102% | 103 | 104% | 85.6% | 104% | 74.8% | 104% | 109%
Cc1ccc(C(=O)C2=C(O)C(=O)N(Cc3cccnc3)C2c2ccccc2F)o1 (stereo not given) | 105% | 76.7% | 101% | 106% | 95.8% | 98.1% | 93.1% | 95.1% | 95.7% | 101% | 93.8% | 108% | 94.6% | 105 | 91.6% | 96.7% | 100% | 102% | 80.8% | 115%
O=c1c2cc(F)ccc2sc2c(Nc3cccnc3)nc3ccccc3c12 | 107% | 86.4% | 103% | 72.2% | 88.4% | 89.5% | 95.2% | 82.1% | 97.8% | 104% | 87.2% | 110% | 71.9% | 94.1 | 70.2% | 88.9% | 88.9% | 101% | 89.4% | 103%
CC(=O)n1c(-c2ccc(Cl)cc2)nc2c(c1=O)C(c1ccc(Cl)cc1)c1sc3c(Cl)cccc3c1O2 (stereo not given) | 2.09% (active) | -0.184% (active) | 51.8% | -28.8% (active) | -25.4% (active) | -0.0873% (active) | -20% (active) | -63.2% (active) | 21.3% | -39.3% (active) | -37.4% (active) | -52.4% (active) | -22% (active) | 14.2 | -37.7% (active) | 4.54% (active) | -17.7% (active) | 3.42% (active) | -33.8% (active) | 18%
N#Cc1c(N)nc2c(C#N)c(NC(=O)c3ccccc3)nn2c1-c1ccccc1 | 102% | 73.1% | 102% | 84.3% | 83.5% | 86.2% | 90% | 94.2% | 105% | 87.3% | 81.2% | 99% | 83% | 89.6 | 106% | 75.7% | 78.4% | 91.2% | 86.3% | 103%
Cc1ccc(-c2c(-c3ccccc3)c(=O)oc3ccc(C)cc23)cc1 | 116% | 76% | 92.9% | 91% | 107% | 91.8% | 104% | 109% | 86.8% | 102% | 52.1% | 101% | 86.3% | 94.8 | 83.1% | 56.4% | 90.9% | 76.1% | 96.2% | 110%
